Rows were chosen to be rich in hits. Some 8.1% of all compounds tested hit in one or more screens of this group.
PINK1 expr mod – A Quantitative High throughput Screen to Identify Chemical Modulators of PINK1 Expression | AID 624263, 2012 | Potency, µM (doses to about 76.6 µM), for inactives: at the top dose activation (PINK1 increase), hits mostly activators | 410,000 compounds, 0.2% hits | PINK1 immunofluorescence, high-content cytometry, 24 h; active = well fitted activation curve with a large enough effect; inconclusive = small, poorly fitted or top-dose-only effect; cell line not stated here; also: % of control where 0% means no effect; nearly all actives have a fitted effect of over 65% in size
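Measures PINK1 amount and localization on or inside mitochondria by immunofluorescence. Stable cells get compounds at 5 concentrations for 24 hours before fixation and staining; CCCP controls included.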
Gal4-VP16 FLuc – VP16 counterscreen qHTS for inhibitors of ROR gamma transcriptional activity. AID 2546, 2010. Potency, µM (top dose mostly 53.6 µM), for the others: top-dose activity, negative = inhibition, usual class: inhibitors. 310,000 compounds, 3.5% hits. Drosophila S2 Gal4-VP16 UAS-luciferase, luminescence, 20 h;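 also: Gal4-VP16 expression switched on by copper sulfate through the metallothionein promoter; % is scaled to controls: 0 for no effect and ±100 for the full control effect; nearly all actives have a fitted effect of over 50% in size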
Epigenetic derep – Quantitative High-Throughput Screen for Regulators of Epigenetic Control. murine LDR cells, GFP reporter derepression, 30 h. Potency, µM (top dose mostly 53.9 µM), for inactives: at the highest dose GFP activation, hits mostly activators. 280,000 compounds, 0.2% hits. AID 1865, 2009; also: % of control where 0% means no effect; nearly all actives have a fitted effect of over 60% in size
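In this reporter-derepression format, murine cells bearing a silenced integrated CMV-GFP locus incubate with test compound (30 h, 37 C), then are washed and imaged; fluorescent objects of 20–120 um count as induced cells.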
Sfp PPTase inh – qHTS Assay for Inhibitors of Bacillus subtilis Sfp phosphopantetheinyl transferase (PPTase); AID 1490, 2009; Potency, µM, for inactives: largest response in the series, negative = inhibition, usual class: inhibitors; Biochemical Sfp PPTase activity, qHTS; 4'-phosphopantetheinyl transferase ffp (Bacillus subtilis), Q9F4F7; 310,000 compounds, 3.5% hits;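 also: the enzyme is Sfp with the accession as filed and its product quenches rhodamine fluorescence; 0% = enzyme reaction without inhibitor and -100% = no enzyme wells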
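With Hepes-Na pH 7.6 buffer containing 10 mM MgCl2, Sfp (15 nM) modified BHQ-2-YbbR (12.5 uM) using rhodamine-CoA (5 uM). Two reads 30 minutes apart at 525/598 nm yielded each well's rate.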
RORgamma inh – qHTS for inhibitors of ROR gamma transcriptional activity; Nuclear receptor ROR-gamma (Mus musculus), P51450; Drosophila S2 Gal4-RORgamma UAS-luciferase reporter, 20 h; Potency, µM (top dose mostly 53.6 µM), for inactives: at the highest dose activity change, negative = inhibition, hits mostly inhibitors; 310,000 compounds, 5.4% hits; AID 2551, 2010; also: % is scaled to controls: 0 for no effect and ±100 for the full control effect; nearly all actives have a fitted effect of over 60% in size
Target sequence (P51450 whole entry, looked up, the tested form may be a part): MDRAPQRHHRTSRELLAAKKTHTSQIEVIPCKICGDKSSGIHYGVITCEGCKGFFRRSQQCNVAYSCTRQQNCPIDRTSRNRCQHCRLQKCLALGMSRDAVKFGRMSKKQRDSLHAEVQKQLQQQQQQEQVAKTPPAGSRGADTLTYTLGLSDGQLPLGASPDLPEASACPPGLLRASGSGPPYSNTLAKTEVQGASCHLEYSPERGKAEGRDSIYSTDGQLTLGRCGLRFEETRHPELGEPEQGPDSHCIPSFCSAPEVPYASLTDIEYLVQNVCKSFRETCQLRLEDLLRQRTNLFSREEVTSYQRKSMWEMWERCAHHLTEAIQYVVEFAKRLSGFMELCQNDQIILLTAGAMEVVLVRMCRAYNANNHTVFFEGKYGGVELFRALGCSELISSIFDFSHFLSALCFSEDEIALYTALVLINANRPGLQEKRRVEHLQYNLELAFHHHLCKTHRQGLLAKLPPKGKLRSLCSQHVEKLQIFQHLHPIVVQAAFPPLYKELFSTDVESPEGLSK
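Stable Schneider cell line, Gal4 DNA-binding domain fused to ROR gamma, UAS-luciferase. Cmpd 1 hr RT → CuSO4 700 uM final → 20 hr RT → luciferase reagent 10 min → luminescence.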
ClpP mod – qHTS Assay for Activators of ClpP. ATP-dependent Clp protease proteolytic subunit (Bacillus subtilis (strain 168)), P80244. purified B. subtilis ClpP, FRET peptide cleavage, 20 min. Potency, µM (titrated, usually from 57.5 µM), inactives show top-dose activity change, negative = active. 340,000 compounds, 1.9% hits. AID 651965, 2013; active = well fitted falling curve with a large enough effect; inconclusive = small, poorly fitted or top-dose-only effect; inactive = no such curve, though single readings can be large or run the other way; also: the source files actives as falling curves though it sought activators and does not explain the sign; nearly all actives have a fitted effect of over 65% in size
Target sequence (P80244 whole entry, looked up): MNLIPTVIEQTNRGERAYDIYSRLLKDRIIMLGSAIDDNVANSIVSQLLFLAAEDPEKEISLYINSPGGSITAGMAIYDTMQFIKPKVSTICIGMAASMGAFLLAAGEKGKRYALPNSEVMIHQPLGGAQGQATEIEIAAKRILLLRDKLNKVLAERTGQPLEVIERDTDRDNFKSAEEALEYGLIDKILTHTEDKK
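ClpP 10 microg/mL final, pH 8 Tris/KCl buffer with BSA, glycerol, Tween-20; compound pinned in; FRET-FV substrate; RT 20 min; Ex320/Em430; ΔFRET vs ADEP 5.8 microM, DMSO, no enzyme.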
Numbers without * were called inactive; ? = inconclusive; · = no result shown; ! = not confirmed by another sample; [ ] = another dose, or the depositor's remark. Unless noted, calls follow the shape of the dose curve; as a rule, active = well fitted curve in the direction sought with a large enough effect; inconclusive = small, poorly fitted or top-dose-only effect, or another doubt; inactive = no such curve, though single readings can be large; an effect the other way counts as inactive or inconclusive. Potency is read from the fitted curve at half-maximal effect.

SMILES	PINK1 expr mod	Gal4-VP16 FLuc	Epigenetic derep	Sfp PPTase inh	RORgamma inh	ClpP mod
CCc1ccc2oc(C(=O)Nc3ccccc3C(=O)OC)cc(=O)c2c1	3%	·	2%	·	·	0%
CCOc1ccc(NC(=O)CSc2nc3c(c(=O)[nH]2)CCCC3)cc1	0%	·	2%	·	·	-1%
COc1ccc(OC)c(C2SCCN2S(C)(=O)=O)c1 (stereo not drawn)	3%	3%	-1%	24%	11µM*	0%
Cn1ncc(Br)c1C(=O)NC1CCCCC1	-1%	6%	·	24%	-5%	·
CC(=O)Nc1ccc(Nc2ccccc2)cc1	-1%	0%	2%	4%	1%	-1%
S=C1NC2=C(CCCC2=C2SCCS2)C(c2ccccc2)N1 (stereo not drawn)	5%	?	3%	-7%	7.1µM*	·
CCC(C(=O)NCc1ccccc1Cl)n1c(=O)c2cccn2c2ccccc21 (stereo not drawn)	1%	·	0%	·	·	-6%
CC(C)(C)OC(=O)C(Cl)(C(=O)OC(C)(C)C)c1ccc2nnnn2n1	4%	?	?	-35%	13µM*	·
CC[n+]1cccc(Br)c1	0%	·	·	·	·	-1%
CCOC(=O)c1sc(N2C(=O)c3oc4cc(C)c(C)cc4c(=O)c3C2c2ccc(C)cc2)nc1C (stereo not drawn)	-1%	·	2%	·	·	-1%
C=CCc1cccc2cc(C(=O)NC)c(=O)oc12	0%	9%	0%	8%	1%	22µM*
Cc1cc(C)c(S(=O)(=O)NCc2ccncc2)c(C)c1	1%	8.9µM*	0%	10%	?	2%
COc1cccc(CNC(=O)c2c(OC)cc(=O)n3c2CCN(C(=O)c2cc(F)cc(F)c2)CC3)c1	0%	·	·	·	·	·
CC1CC(C)(C)NC(=S)N1CCCC(=O)NCc1ccccc1 (stereo not drawn)	1%	13%	1%	-17%	?	1%
O=C(NC1CCCCCCC1)c1ccccc1O	?	7%	0%	14%	?	28µM*
CC1=CC2=NC(=O)/C(=C\c3cn(C)c4ccccc34)C(=N)N2O1	?	-22%	?	13%	-40%	·
O=C(NC(=S)Nc1cc(Cl)ccc1O)c1cccc(Br)c1	4%	3.5µM*	13%	-12%	1.3µM*	0%
CCCOc1ccc(C(=O)NNC(=S)NC(=O)c2cc(-c3ccccc3)nc3ccccc23)cc1	2%	-18%	-1%	0%	7.1µM*	1%
O=C(O)CCC(=O)Nc1ccc(SSc2ccc(NC(=O)CCC(=O)O)cc2)cc1	-2%	-5%	·	18µM*	14%	-3%
CCOc1ccc(-n2c(Cc3ccccc3)nnc2SCc2nc(-c3cccs3)no2)cc1	0%	·	-2%	·	·	2%
Cc1nn(C)c2c1c(-c1ccccc1)cc(=O)n2Cc1ccc(Br)cc1F	4%	·	0%	·	·	-3%
O=C(O)c1cc(-c2ccco2)nc2ccc(Br)cc12	1%	-25%	0%	13µM*!	4%[0.365 µM]	-6%
CCc1ccccc1N(C)C(=O)c1cc2c(Cl)nc3ccc(C)cc3c2s1	0%	·	-3%	·	·	0%
CCc1ccccc1N(C)C(=O)c1cc2c(=O)oc3ccccc3c2s1	1%	·	-1%	·	·	0%
COC(=O)c1cc(C(=O)Nc2nnc(CC(C)(C)C)s2)cc([N+](=O)[O-])c1	0%	8.9µM*	-1%	?	8.9µM*	-1%
SMILES	PINK1 expr mod	Gal4-VP16 FLuc	Epigenetic derep	Sfp PPTase inh	RORgamma inh	ClpP mod
Cc1ccccc1N1C(S)=C(C#N)C(=O)NC1c1cccs1 (stereo not drawn)	1%	-5%	?	6%	-2%	0%
CCOC(=O)CCS(=O)(=O)c1nc(-c2ccccc2)cc(C(F)(F)F)n1	0%	?	-2%	10µM*	24%	-2%
CCCN1CN(CCc2ccccc2)CNC1=S	3%	1.8µM*	0%	-1%	1.1µM*	-1%
CC(=O)CC(=O)Nc1ccc(C(N)=O)cc1	0%	-2%	0%	-5%	11µM*	·
CCC(C)NC(=O)CSC1=Nc2ccccc2C2=NC(CC(=O)NCc3ccc(F)cc3)C(=O)N12 (stereo not drawn)	2%	-2%	0%	6%	0%	32µM*
O=C(CSc1ccc(-c2ccco2)nn1)c1ccc(F)cc1	0%	3%	-1%	32µM*	39%	1%
CCOC(=O)c1cnc(-n2nc(C)cc2C)nc1NNc1ncc(-c2ccccc2)cn1	?	?	-3%	-5%	5.6µM*	0%
Cc1ccc(N=C2NC(=O)/C(=C/c3cccn3C)S2)c(C)c1	15%	-19%	0%	8%	10µM*	·
C=CCN(CC=C)S(=O)(=O)c1ccc(NC(=S)NC(=O)/C=C/c2cccc3ccccc23)cc1	7%	?	-2%	25%	2.2µM*	-12%
COCC(=O)Nc1nc2ccc(C)cc2s1	1%	?	10%	17%	?	-1%
CCC1CCCCN1S(=O)(=O)c1ccc(C(=O)Nc2nnc(-c3cccs3)o2)cc1 (stereo not drawn)	2%	0.32µM*	1%	16%	0.32µM*	-2%
CCc1nnc(NC(=O)CN2CCN(Cc3cccc(Cl)c3)CC2)s1	0%	?	·	-5%	2.5µM*	-9%
CSc1ccccc1NC(=O)Cn1nc([N+](=O)[O-])c(Cl)c1C	0%	28%	2%	0%	40%	·
COc1ccc(C(=O)c2cnc3ccc(C)cc3c2S(=O)(=O)c2ccccc2)cc1	-1%	·	0%	·	·	-10%
C=C(C)Cn1c(=O)c2c(nc3n2CCN3c2ccc(CC)cc2)n(C)c1=O	3%	·	3%	·	·	-3%
CC1=NN(C(=O)c2nn(C)cc2Br)C(O)(C(F)(F)F)C1 (stereo not drawn)	7%	11µM*	8%	15%	4µM*	-2%
O=C(N/N=C/c1ccccc1OC(=O)c1ccc2c(c1)OCO2)c1ccccc1	1%	?	?	-3%	11µM*	1%
CCC(=O)Nc1nnc(-c2ccc(OC)cc2)o1	0%	11µM*	2%	9%	?	-3%

Screening results as filed in PubChem.
